The text below walks through data of the supplement of paper PMC6992640.

The assay deals with UCD52 (cells of a triple-negative basal-like breast cancer xenograft). Put plainly: cell viability of combination (% of vehicle); higher = less cytotoxic. The conditions noted are these: 1 µM; 72 h; partner dose: 10 nM. As to the method:
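PDX cells were treated for 72 h with each drug at 1 µM plus afatinib (10 nM; 1 µM for WHIM30). Luciferase viability is expressed as percent of vehicle.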
Turning to `CC(Oc1cc(-c2cnn(C3CCNCC3)c2)cnc1N)c1c(Cl)ccc(F)c1Cl` [(R)-Crizotinib] + CN(C)C/C=C/C(=O)Nc1cc2c(Nc3ccc(F)c(Cl)c3)ncnc2cc1O[C@H]1CCOC1 [Afatinib], the “cell viability of combination” value is 48.3.
Next, `CCC(=C(c1ccccc1)c1ccc(OCCN(C)C)cc1)c1ccccc1.O=C(O)CC(O)(CC(=O)O)C(=O)O` [Tamoxifen Citrate] + CN(C)C/C=C/C(=O)Nc1cc2c(Nc3ccc(F)c(Cl)c3)ncnc2cc1O[C@H]1CCOC1 [Afatinib]: 69.5.
`Nc1ccc2cc3ccc([NH3+])cc3nc2c1.Nc1ccc2cc3ccc([NH3+])cc3nc2c1.O=S(=O)([O-])[O-]` [Proflavine Hemisulfate] + CN(C)C/C=C/C(=O)Nc1cc2c(Nc3ccc(F)c(Cl)c3)ncnc2cc1O[C@H]1CCOC1 [Afatinib]: the “cell viability of combination” value turned out to be 116.
Regarding `Oc1c(Cl)cc(Cl)c2cccnc12` [Chloroxine] + CN(C)C/C=C/C(=O)Nc1cc2c(Nc3ccc(F)c(Cl)c3)ncnc2cc1O[C@H]1CCOC1 [Afatinib], the “cell viability of combination” value turned out to be 75.4.
The same measure for `CC(C)N=c1cc2n(-c3ccc(Cl)cc3)c3ccccc3nc-2cc1Nc1ccc(Cl)cc1` [Clofazimine] + CN(C)C/C=C/C(=O)Nc1cc2c(Nc3ccc(F)c(Cl)c3)ncnc2cc1O[C@H]1CCOC1 [Afatinib]: 69.6; for `CO[C@H]1C[C@@H]2CC[C@@H](C)[C@@](O)(O2)C(=O)C(=O)N2CCCC[C@H]2C(=O)O[C@H]([C@H](C)C[C@@H]2CC[C@@H](OC(=O)C(C)(CO)CO)[C@H](OC)C2)CC(=O)[C@H](C)/C=C(\C)[C@@H](O)[C@@H](OC)C(=O)[C@H](C)C[C@H](C)/C=C/C=C/C=C/1C` [Temsirolimus] + CN(C)C/C=C/C(=O)Nc1cc2c(Nc3ccc(F)c(Cl)c3)ncnc2cc1O[C@H]1CCOC1 [Afatinib]: 40.4.
The same measure for `CCOC(=O)c1c(CSc2ccccc2)n(C)c2cc(Br)c(O)c(CN(C)C)c12.Cl` [Arbidol HCl] + CN(C)C/C=C/C(=O)Nc1cc2c(Nc3ccc(F)c(Cl)c3)ncnc2cc1O[C@H]1CCOC1 [Afatinib]: 53; for `CCN(CC)CCNC(=O)c1c(C)[nH]c(C=C2C(=O)Nc3ccc(F)cc32)c1C.O=C(O)CC(O)C(=O)O` [Sunitinib malate] + CN(C)C/C=C/C(=O)Nc1cc2c(Nc3ccc(F)c(Cl)c3)ncnc2cc1O[C@H]1CCOC1 [Afatinib]: 43.6; for `COc1cccc2c1C(=O)c1c(O)c3c(c(O)c1C2=O)CC(O)(C(=O)CO)CC3OC1CC(N)C(O)C(C)O1` (stereo not given) [Doxorubicin] + CN(C)C/C=C/C(=O)Nc1cc2c(Nc3ccc(F)c(Cl)c3)ncnc2cc1O[C@H]1CCOC1 [Afatinib]: 28.5.
Consider `O=C(c1ccc(F)c(F)c1Nc1ccc(I)cc1F)N1CC(O)(C2CCCCN2)C1` (stereo not given) [Cobimetinib] + CN(C)C/C=C/C(=O)Nc1cc2c(Nc3ccc(F)c(Cl)c3)ncnc2cc1O[C@H]1CCOC1 [Afatinib], for which the “cell viability of combination” value came to 36.5.
`CC1(C)Cc2c(-c3ccccc3)c(-c3ccc(Cl)cc3)c(CC(=O)O)n2C1` [Licofelone] + CN(C)C/C=C/C(=O)Nc1cc2c(Nc3ccc(F)c(Cl)c3)ncnc2cc1O[C@H]1CCOC1 [Afatinib]: the “cell viability of combination” value stood at 72.7.
The same measure for `CO[C@H]1C[C@@H]2CC[C@@H](C)[C@@](O)(O2)C(=O)C(=O)N2CCCC[C@H]2C(=O)O[C@H]([C@H](C)C[C@@H]2CC[C@@H](O)[C@H](OC)C2)CC(=O)[C@H](C)/C=C(\C)[C@@H](O)[C@@H](OC)C(=O)[C@H](C)C[C@H](C)/C=C/C=C/C=C/1C` [Rapamycin (Sirolimus)] + CN(C)C/C=C/C(=O)Nc1cc2c(Nc3ccc(F)c(Cl)c3)ncnc2cc1O[C@H]1CCOC1 [Afatinib]: 42.5; for `Cc1nc(Nc2ncc(C(=O)Nc3c(C)cccc3Cl)s2)cc(N2CCN(CCO)CC2)n1` + CN(C)C/C=C/C(=O)Nc1cc2c(Nc3ccc(F)c(Cl)c3)ncnc2cc1O[C@H]1CCOC1 [Afatinib]: 27.6.
The same measure for `CCc1cnn2c(NCc3ccc[n+]([O-])c3)cc(N3CCCCC3CCO)nc12` (stereo not given) + CN(C)C/C=C/C(=O)Nc1cc2c(Nc3ccc(F)c(Cl)c3)ncnc2cc1O[C@H]1CCOC1 [Afatinib]: 21.4; for `CN1CCN(c2ccc(C(=O)/N=c3\[nH][nH]c4ccc(Cc5cc(F)cc(F)c5)cc34)c(NC3CCOCC3)c2)CC1` [Entrectinib] + CN(C)C/C=C/C(=O)Nc1cc2c(Nc3ccc(F)c(Cl)c3)ncnc2cc1O[C@H]1CCOC1 [Afatinib]: 54.3.
Next, `CS(=O)(=O)CCNCc1ccc(-c2ccc3ncnc(Nc4ccc(OCc5cccc(F)c5)c(Cl)c4)c3c2)o1.Cc1ccc(S(=O)(=O)O)cc1.Cc1ccc(S(=O)(=O)O)cc1` [Lapatinib Ditosylate] + CN(C)C/C=C/C(=O)Nc1cc2c(Nc3ccc(F)c(Cl)c3)ncnc2cc1O[C@H]1CCOC1 [Afatinib]: 41.5; `Cl.Cl.O=C1c2c(O)ccc(O)c2C(=O)c2c(NCCNCCO)ccc(NCCNCCO)c21` [Mitoxantrone HCl] + CN(C)C/C=C/C(=O)Nc1cc2c(Nc3ccc(F)c(Cl)c3)ncnc2cc1O[C@H]1CCOC1 [Afatinib]: 32.2; `C=CC(=O)N1CCC(Oc2cc3c(Nc4ccc(Cl)c(Cl)c4F)ncnc3cc2OC)CC1` [Poziotinib] + CN(C)C/C=C/C(=O)Nc1cc2c(Nc3ccc(F)c(Cl)c3)ncnc2cc1O[C@H]1CCOC1 [Afatinib]: 27.6.
Regarding `COc1cccc2c1C(=O)c1c(O)c3c(c(O)c1C2=O)CC(O)(C(=O)CO)CC3OC1CC(N)C(O)C(C)O1.Cl` (stereo not given) [Epirubicin HCl] + CN(C)C/C=C/C(=O)Nc1cc2c(Nc3ccc(F)c(Cl)c3)ncnc2cc1O[C@H]1CCOC1 [Afatinib], the “cell viability of combination” value is 28.
As for `C=CC(=O)Nc1cc(Nc2nccc(-c3cn(C)c4ccccc34)n2)c(OC)cc1N(C)CCN(C)C` + CN(C)C/C=C/C(=O)Nc1cc2c(Nc3ccc(F)c(Cl)c3)ncnc2cc1O[C@H]1CCOC1 [Afatinib], the “cell viability of combination” value was determined as 50.2.
The same measure for `COc1ccc2cc1Oc1ccc(cc1)CC1c3c(cc4c(c3Oc3cc5c(cc3OC)CCN(C)C5C2)OCO4)CCN1C` (stereo not given) [Cepharanthine] + CN(C)C/C=C/C(=O)Nc1cc2c(Nc3ccc(F)c(Cl)c3)ncnc2cc1O[C@H]1CCOC1 [Afatinib]: 40.1.
The same measure for `CN(C(=O)CN(CCO)CC(=O)N(C)C(C)(C)Cc1ccccc1)C(C)(C)Cc1ccccc1` [Oxethazaine] + CN(C)C/C=C/C(=O)Nc1cc2c(Nc3ccc(F)c(Cl)c3)ncnc2cc1O[C@H]1CCOC1 [Afatinib]: 62.9.
`CCOc1nc2cccc(C(=O)OC(C)OC(=O)OC3CCCCC3)c2n1Cc1ccc(-c2ccccc2-c2nn[nH]n2)cc1` (stereo not given) [Candesartan Cilexetil] + CN(C)C/C=C/C(=O)Nc1cc2c(Nc3ccc(F)c(Cl)c3)ncnc2cc1O[C@H]1CCOC1 [Afatinib]: the “cell viability of combination” value came out at 74.5.
As to `Cl.Clc1ccccc1CN1CCc2sccc2C1` [Ticlopidine HCl] + CN(C)C/C=C/C(=O)Nc1cc2c(Nc3ccc(F)c(Cl)c3)ncnc2cc1O[C@H]1CCOC1 [Afatinib], the “cell viability of combination” value is 75.9.
Next, `CCOC(=O)C1=C(COCCN)NC(C)=C(C(=O)OC)C1c1ccccc1Cl.O=S(=O)(O)c1ccccc1` (stereo not given) [Amlodipine Besylate] + CN(C)C/C=C/C(=O)Nc1cc2c(Nc3ccc(F)c(Cl)c3)ncnc2cc1O[C@H]1CCOC1 [Afatinib]: 83.6.
Next, `CC(NCCCc1cccc(C(F)(F)F)c1)c1cccc2ccccc12` (stereo not given) [Cinacalcet] + CN(C)C/C=C/C(=O)Nc1cc2c(Nc3ccc(F)c(Cl)c3)ncnc2cc1O[C@H]1CCOC1 [Afatinib]: 59.9.
Next, `CC(C)CC(NC(=O)C(CCc1ccccc1)NC(=O)CN1CCOCC1)C(=O)NC(Cc1ccccc1)C(=O)NC(CC(C)C)C(=O)C1(C)CO1` (stereo not given) [Carfilzomib (PR-171)] + CN(C)C/C=C/C(=O)Nc1cc2c(Nc3ccc(F)c(Cl)c3)ncnc2cc1O[C@H]1CCOC1 [Afatinib]: 13.1.
As for `O=C(NN=Cc1ccc([N+](=O)[O-])o1)c1ccc(O)cc1` [Nifuroxazide] + CN(C)C/C=C/C(=O)Nc1cc2c(Nc3ccc(F)c(Cl)c3)ncnc2cc1O[C@H]1CCOC1 [Afatinib], the “cell viability of combination” value was determined as 79.4.
Next, `COc1ncc(-c2ccc3nccc(-c4ccnnc4)c3c2)cc1NS(=O)(=O)c1ccc(F)cc1F` + CN(C)C/C=C/C(=O)Nc1cc2c(Nc3ccc(F)c(Cl)c3)ncnc2cc1O[C@H]1CCOC1 [Afatinib]: 15.8.
The same measure for `CC(NCCCc1cccc(C(F)(F)F)c1)c1cccc2ccccc12.Cl` (stereo not given) [Cinacalcet HCl] + CN(C)C/C=C/C(=O)Nc1cc2c(Nc3ccc(F)c(Cl)c3)ncnc2cc1O[C@H]1CCOC1 [Afatinib]: 67.7; for `CO[C@@]12[C@H](COC(N)=O)C3=C(C(=O)C(C)=C(N)C3=O)N1C[C@@H]1N[C@@H]12` [Mitomycin C] + CN(C)C/C=C/C(=O)Nc1cc2c(Nc3ccc(F)c(Cl)c3)ncnc2cc1O[C@H]1CCOC1 [Afatinib]: 58.4; for `CNC(=O)c1cc(Oc2ccc(NC(=O)Nc3ccc(Cl)c(C(F)(F)F)c3)c(F)c2)ccn1.Cl` [Regorafenib hydrochloride] + CN(C)C/C=C/C(=O)Nc1cc2c(Nc3ccc(F)c(Cl)c3)ncnc2cc1O[C@H]1CCOC1 [Afatinib]: 53.3.
The same measure for `CCc1c(Cl)c(O)c(Cl)c(O)c1C(=O)OC1C(C)OC(OCC2=CC=CCC(O)C(C)=CC(CC)C(OC3OC(C)(C)C(OC(=O)C(C)C)C(O)C3O)C(C)=CC(C)=CCC(C(C)O)OC2=O)C(OC)C1O` (stereo not given) [Fidaxomicin] + CN(C)C/C=C/C(=O)Nc1cc2c(Nc3ccc(F)c(Cl)c3)ncnc2cc1O[C@H]1CCOC1 [Afatinib]: 81.9; for `CCCCCCCCCCCCCCCCOP(=O)([O-])OCC[N+](C)(C)C` [Miltefosine] + CN(C)C/C=C/C(=O)Nc1cc2c(Nc3ccc(F)c(Cl)c3)ncnc2cc1O[C@H]1CCOC1 [Afatinib]: 69.5; for `CC1=CC(=O)c2ccccc2C1=O` [Menadione] + CN(C)C/C=C/C(=O)Nc1cc2c(Nc3ccc(F)c(Cl)c3)ncnc2cc1O[C@H]1CCOC1 [Afatinib]: 74.6.
For `CN1CCCC1CCOC(C)(c1ccccc1)c1ccc(Cl)cc1.O=C(O)C=CC(=O)O` (stereo not given) [Clemastine Fumarate] + CN(C)C/C=C/C(=O)Nc1cc2c(Nc3ccc(F)c(Cl)c3)ncnc2cc1O[C@H]1CCOC1 [Afatinib], the “cell viability of combination” value turned out to be 65.2.
The same measure for `Br.Cc1ccc(Sc2ccccc2N2CCNCC2)c(C)c1` + CN(C)C/C=C/C(=O)Nc1cc2c(Nc3ccc(F)c(Cl)c3)ncnc2cc1O[C@H]1CCOC1 [Afatinib]: 55.4; for `CNCCC(Oc1ccc(C(F)(F)F)cc1)c1ccccc1.Cl` (stereo not given) [Fluoxetine HCl] + CN(C)C/C=C/C(=O)Nc1cc2c(Nc3ccc(F)c(Cl)c3)ncnc2cc1O[C@H]1CCOC1 [Afatinib]: 59.1.
The same measure for `Cl.OC(c1cc(C(F)(F)F)nc2c(C(F)(F)F)cccc12)C1CCCCN1` (stereo not given) [Mefloquine hydrochloride] + CN(C)C/C=C/C(=O)Nc1cc2c(Nc3ccc(F)c(Cl)c3)ncnc2cc1O[C@H]1CCOC1 [Afatinib]: 50.3.
Next, `CCCCc1oc2ccc(NS(C)(=O)=O)cc2c1C(=O)c1ccc(OCCCN(CCCC)CCCC)cc1.Cl` [Dronedarone HCl] + CN(C)C/C=C/C(=O)Nc1cc2c(Nc3ccc(F)c(Cl)c3)ncnc2cc1O[C@H]1CCOC1 [Afatinib]: 63.6.
